Experimental data: ChEMBL document CHEMBL1961873, “Compounds: GSK PKIS; Assays: Nanosyn kinase panel” (2012)
Several values for one entry are separate records, joined by “and”; a condition that tells them apart may be missing. Identical values can stand only once.

The compounds below were run against Tyrosine-protein kinase JAK2 (Homo sapiens) (UniProt O60674). Details: at 0.1 µM.
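Also: mean percent inhibition of JAK2 activity, from the GSK PKIS kinase panel screen.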

Chain of Tyrosine-protein kinase JAK2 (Homo sapiens) (O60674 whole entry): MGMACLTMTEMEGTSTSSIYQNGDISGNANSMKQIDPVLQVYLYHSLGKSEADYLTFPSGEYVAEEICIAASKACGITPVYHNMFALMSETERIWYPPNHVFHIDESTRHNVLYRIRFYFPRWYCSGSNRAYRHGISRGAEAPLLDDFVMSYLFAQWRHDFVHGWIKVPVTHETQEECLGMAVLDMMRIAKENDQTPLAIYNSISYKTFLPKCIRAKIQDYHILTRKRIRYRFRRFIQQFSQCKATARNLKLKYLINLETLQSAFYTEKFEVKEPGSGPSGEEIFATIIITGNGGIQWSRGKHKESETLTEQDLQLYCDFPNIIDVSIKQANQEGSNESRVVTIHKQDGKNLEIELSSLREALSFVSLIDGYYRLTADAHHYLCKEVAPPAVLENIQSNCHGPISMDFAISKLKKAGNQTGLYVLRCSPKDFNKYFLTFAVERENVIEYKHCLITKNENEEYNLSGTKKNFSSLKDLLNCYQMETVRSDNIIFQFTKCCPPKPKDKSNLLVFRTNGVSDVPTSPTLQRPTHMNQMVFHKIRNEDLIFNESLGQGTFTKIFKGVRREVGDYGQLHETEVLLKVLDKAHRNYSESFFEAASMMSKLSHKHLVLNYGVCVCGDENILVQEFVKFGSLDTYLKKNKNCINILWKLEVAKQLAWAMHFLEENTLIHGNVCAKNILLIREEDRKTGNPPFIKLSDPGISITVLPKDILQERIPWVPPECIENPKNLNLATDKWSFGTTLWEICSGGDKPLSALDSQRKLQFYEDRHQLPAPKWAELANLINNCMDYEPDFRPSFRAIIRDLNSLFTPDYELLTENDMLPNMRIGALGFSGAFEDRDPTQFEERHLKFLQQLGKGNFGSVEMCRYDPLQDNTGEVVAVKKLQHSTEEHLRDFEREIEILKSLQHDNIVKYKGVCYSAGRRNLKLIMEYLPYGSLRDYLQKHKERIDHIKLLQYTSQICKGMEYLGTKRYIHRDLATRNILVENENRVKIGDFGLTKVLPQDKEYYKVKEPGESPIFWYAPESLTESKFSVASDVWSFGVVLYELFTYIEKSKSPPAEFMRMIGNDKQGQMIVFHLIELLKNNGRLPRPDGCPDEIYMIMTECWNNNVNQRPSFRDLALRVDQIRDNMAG

| Structure (SMILES) | inhibition |
| --- | --- |
| CN1CCN(Cc2ccc(-c3cc4ncnc(Nc5ccc(OCc6cccc(F)c6)c(Cl)c5)c4s3)o2)CC1 | 0.99% and 0.67% |
| Cc1nnc(-c2cccc(-c3ccc(C(=O)NCC4CC4)cc3)c2)o1 | 1.87% |
| CCn1c(-c2nonc2N)nc2cncc(C(=O)NCCNC)c21 | 2.49% |
| COc1c(C(N)=O)cc(-c2ccc(Cl)cc2)cc1-c1ccc(S(N)(=O)=O)cc1 | 2.98% |
| COc1cc(N2CCN(C(C)C)CC2)ccc1Nc1nc(Nc2cccc3ncccc23)c2cc[nH]c2n1 | -0.12% |
| CS(=O)(=O)CCNCc1ccc(-c2ccc3ncnc(Nc4ccc(OCc5ccccc5)cc4)c3c2)o1 | 1.29% |
| Cc1c2ccc(N(C)c3ccnc(Nc4cccc(S(N)(=O)=O)c4)n3)cc2nn1C | 2.02% |
| N#Cc1cccc(Nc2ncc(-c3ccccc3)o2)c1 | 0.78% |
| FC(F)(F)CNc1nccc(-c2cnn3ncccc23)n1 | 1.39% |
| c1cnn2ncc(-c3ccnc(NCCCN4CCOCC4)n3)c2c1 | 2.27% |
| Cc1cc(O)cc(C)c1/C=C/c1cncc(C(N)=O)c1 | 2.3% |
| NC(=O)c1ccc2c(-c3ccnc(NCCCO)n3)c(-c3ccc(F)cc3)nn2c1 | 1.16% |
| Fc1cccc(COc2ccc(Nc3ncncc3C#Cc3ccccc3)cc2Cl)c1 | 1.34% |
| CCCNc1cccc(-n2ncc3c(N/N=C/c4ccncc4)ncnc32)c1 | 0.82% |
| COc1cccc(Nc2nccc(-c3cnn4ncccc34)n2)c1 | 1.95% |
| Cc1cc(O)cc(C)c1/C=C/c1cncc(C(=O)OC(C)(C)C)c1 | 1.65% |

| Structure (SMILES) | inhibition |
| --- | --- |
| CS(=O)(=O)Nc1ccc(-c2ccc3c(NC(=O)C4CC4)n[nH]c3c2)cc1 | 1.06% |
| COC(=O)Nc1nc2cc(Oc3ccc(NC(=O)Nc4ccccc4)cc3)ccc2[nH]1 | 0.07% |
| CN1CCC(n2cnc(-c3ccc(F)cc3)c2-c2ccnc(NCCO)n2)CC1 | 0.46% |
| CC1=C(C(=O)Nc2ccc3[nH]ncc3c2)C(c2ccc(F)cc2)N=C(c2ccc(C(F)(F)F)nc2)N1 (stereo unspecified) | 1.27% |
| NS(=O)(=O)c1cccc(N/C=C2\C(=O)Nc3ccccc32)c1 | 1.37% |
| O=C(O[C@H]1CN[C@H](C#Cc2cc3ncnc(Nc4ccc5c(ccn5Cc5cc(F)ccc5F)c4)c3s2)C1)N1CCOCC1 | 1.8% |
| CC1(C)CC(n2cnc(-c3ccc(F)cc3)c2-c2ccnc(N)n2)CC(C)(C)N1 | 0.57% |
| c1ccc(-c2n[nH]cc2-c2ccnc(-c3ccc(OCCn4ccnc4)cc3)c2)nc1 | 0.38% |
| CCN1CCC(C(=O)Nc2n[nH]c3nnc(-c4cccc(F)c4F)cc23)CC1 | -0.5% |
| CS(=O)(=O)CCNCc1ccoc1-c1ccc2ncnc(Nc3ccc(OCc4ccccc4)cc3)c2c1 | -0.17% |
| COc1cc2c(cc1Nc1nc(Nc3cccc(F)c3C(N)=O)c3cc[nH]c3n1)N(C(=O)CN1CCN(C(C)C)CC1)CC2 | 0.65% |
| O=C(Nc1n[nH]c2nnc(-c3cccnc3)cc12)C1CC1 | -0.35% |
| COc1cccc(-n2ncc3c(N/N=C/c4ccc(C(=O)NCCN(C)C)cc4)ncnc32)c1 | 2.63% |
| CN1CCC(C(=O)Nc2n[nH]c3nc(-c4ccc(O)cc4)c(Br)cc23)CC1 | 1.01% and -0.3% |
| O=C(O[C@H]1CN[C@H](C#Cc2cc3ncnc(Nc4ccc5c(cnn5Cc5ccccc5)c4)c3s2)C1)N1CCOCC1 | -0.37% |
